FLuc counter: firefly luciferase modulation, counter-screen for miR-21 project; P08659; Potency, µM (titrated, usually from 57.5 µM), usual class: inhibitors; AID 588342; purified FLuc, Km substrates, luminescence inhibition; hit rate 6.9% among 360,000; further: nearly all actives have a fitted effect of over 55% in size
Target sequence (P08659 whole entry, looked up): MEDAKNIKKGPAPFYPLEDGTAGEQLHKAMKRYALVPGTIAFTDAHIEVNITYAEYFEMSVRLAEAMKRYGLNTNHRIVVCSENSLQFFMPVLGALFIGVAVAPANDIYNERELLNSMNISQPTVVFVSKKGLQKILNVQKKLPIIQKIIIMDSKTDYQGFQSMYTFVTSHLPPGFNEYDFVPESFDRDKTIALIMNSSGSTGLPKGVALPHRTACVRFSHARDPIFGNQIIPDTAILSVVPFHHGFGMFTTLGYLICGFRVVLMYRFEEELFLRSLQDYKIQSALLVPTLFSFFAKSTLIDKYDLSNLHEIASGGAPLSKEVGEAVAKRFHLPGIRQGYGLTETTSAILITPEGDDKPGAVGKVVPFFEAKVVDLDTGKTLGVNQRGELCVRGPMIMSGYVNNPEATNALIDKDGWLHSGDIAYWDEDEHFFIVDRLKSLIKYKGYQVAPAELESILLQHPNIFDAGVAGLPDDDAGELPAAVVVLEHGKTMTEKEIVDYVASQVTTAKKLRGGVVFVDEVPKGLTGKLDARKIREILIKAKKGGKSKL
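Purified P. pyralis luciferase, 10 nM final, with Km-level 10 uM D-luciferin and 10 uM ATP in 50 mM Tris acetate pH 7.5, 10 mM Mg acetate, 0.01% Tween-20, 0.05% BSA; 6-point qHTS titration about 60 µM downward; luminescence read.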
Rab9 prom act: Rab9 promoter activation. Huh7 Rab9 promoter-luciferase reporter, luminescence, 24 h. Potency, µM (top dose mostly 9.22 µM), usual class: activators. hit rate 2.8% among 320,000. AID 485297; further: nearly all actives have a fitted effect of over 60% in size
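Huh7 reporter line, Rab9 promoter upstream of luciferase. Compound exposure 24 h at 37 °C in reduced-serum medium with 10% FBS. Read-out: luminescence.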
ELG1 genotoxic: genotoxicity induction in ELG1-luciferase HEK293T cells; Potency, µM (titrated, usually from 46 µM), most hits filed as activators; hit rate 1.3% among 330,000; AID 504466; HEK293T ELG1-luciferase reporter, luminescence, 16 h; further: nearly all actives have a fitted effect of over 60% in size
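Genotoxicity was scored as increased ELG1-luciferase reporter signal, measured by ONE-Glo luminescence (30 min, room temperature). Compound or vehicle exposure of the HEK293T reporter cells lasted 16 hr at 37°C.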
SMN2 splice enh: enhancers of SMN2 splice variant expression. AID 1458. hit rate 2.8% among 210,000. HEK293 SMN2-luciferase splicing reporter, luminescence, 30-36 h. Potency, µM (doses to about 46.1 µM), hits mostly activators; further: nearly all actives have a fitted effect of over 55% in size
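HEK293 cells carry an SMN2 minigene-luciferase reporter in which exon 7 inclusion puts luciferase in frame. Cells were seeded at 2000 cells/well, attached for 10-12 hours, then exposed to compounds for 30-36 hours at 37C before ONE-Glo luminescence.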
NPC1 promoter act: activates the NPC1 promoter | Potency, µM (highest dose often 9.22 µM), usual class: activators | Huh7 NPC1 promoter luciferase reporter, 24 h | hit rate 2.4% among 320,000; further: nearly all actives have a fitted effect of over 60% in size
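Luciferase expression driven by the NPC1 promoter was measured in stably transfected Huh7 cells after a 24 h compound incubation, using a luciferase reagent and a luminescence read.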
Hits are given with their value; – = inactive; ? = inconclusive; · = no result given; [ ] = remark or other dose. Only some compounds are listed: those with a hit (about 7.5% of all), similar ones and a draw of the others. The call rests on the fitted dose curve; in most records, active means well fitted curve in the direction sought with a large enough effect; inconclusive means small, poorly fitted or top-dose-only effect, or another doubt; inactive means no such curve, though single readings can be large; an effect the other way counts as inactive or inconclusive.

SMILES | FLuc counter | Rab9 prom act | ELG1 genotoxic | SMN2 splice enh | NPC1 promoter act
CCCCn1cnc2c(c(CC#N)nn2-c2ccccc2)c1=N | · | · | · | –[9.22 µM] | ·
CCC(=O)Nc1nc2c(OC)ccc(OC)c2s1 | – | – | – | – | –
O=C(COc1ccc(-c2ccccc2)cc1)N/N=C/c1ccccc1Br | ? | – | – | – | –
CC1CCCC(NC(=O)COC(=O)/C=C/c2ccc([N+](=O)[O-])cc2)C1C (centres undefined) | · | · | – | · | ·
COc1cc2nc(Nc3ccc(F)cc3)nc(N)c2cc1OC | ? | – | – | – | –
COc1ccccc1NC(=O)Nc1nnc(C(C)C)s1 | 17µM | ? | ? | 22µM | ?
COc1ccc(C(=O)Nc2cccc(-c3ccc(N4CCOCC4)nn3)c2)cc1OC | 0.76µM | 2.8µM | – | · | ?
O=C(Nc1ccccc1)C(=O)c1cn(CC(=O)N2CCCCC2)c2ccccc12 | 13.5µM | – | – | – | –
Cc1ccccc1CSCC(=O)N1CCN(c2ccccc2)CC1 | ? | – | – | – | –
N/N=C1/c2ccccc2N[C@H]1OC(=O)Nc1cccc(Cl)c1 | · | · | · | –[9.22 µM] | ·
CCc1ccc2c(c1)c1nc(C)sc1n2CC(=O)OC | 12µM | – | – | – | –
CC1=NN(c2ccccc2)C(=O)C1N=Nc1cccc(O)c1 (centres undefined) | 8.5µM | – | ? | · | ?
COc1cccc(/C=C2/C(=O)NN(c3ccccc3)C2=O)c1 | 24µM | – | – | · | –
C/C(=N\Nc1nc2ccccc2s1)c1ccc(Br)s1 | 15.1µM | – | – | · | –
Cc1[nH]cnc1C(=O)N/N=C/c1c(Cl)cccc1Cl | 15.1µM | ? | – | · | ?
C=CCn1c(C)cc(C(=O)CN2C(=O)c3ccccc3S2(=O)=O)c1C | 1.51µM | – | – | · | –
Cc1ccc(Cl)cc1-n1ncc2c(NCCCn3ccnc3)ncnc21 | – | · | · | · | ·
O=C(c1cc(COc2ccc(F)cc2Cl)on1)N1C[C@H]2CC[C@H]1C2 | 13.5µM | 2.82µM | ? | · | ?
CCCCCCCC/C=C\CCCCCCCC(=O)N(CCO)CCO | · | · | · | – | ·
CCOC(=O)N1CCc2c(sc(NCc3ccc(OC)c(OC)c3OC)c2C(=O)Nc2ccc(OC)cc2OC)C1 | 15µM | · | · | · | ·
O=C(NCC1COc2ccccc2O1)c1ccccc1 (centres undefined) | 12µM | 4.5µM | ? | 13µM | 4µM
O=C(N/N=C/c1ccccc1C(=O)O)c1cccc(S(=O)(=O)N2CCOCC2)c1 | 12µM | – | – | · | –
Cc1ccc(SCc2nc(N)nc(Nc3ccccc3C)n2)c(C)c1 | 27µM | – | – | – | –
CC(CN1CCOCC1)OC(=O)COc1ccc(F)cc1 (centres undefined) | – | – | – | – | –
O=C(NCCc1ccccc1)c1cnc2sccn2c1=O | 17µM | 3.5µM | ? | 13µM | ?
SMILES | FLuc counter | Rab9 prom act | ELG1 genotoxic | SMN2 splice enh | NPC1 promoter act
CCOC(=O)Nc1ccc2c(COC(=O)c3ccccc3O)cc(=O)oc2c1 | ? | – | ? | · | ?
CCCn1c(-c2ccc[nH]c2=O)nc2cc(C)c(C)cc21 | 13µM | – | ? | · | –
COc1nc(Oc2ccc(=O)n(-c3ccccc3)n2)nc(N(C)C)n1 | – | · | · | – | ·
O=S(=O)(c1ccc(Cl)cc1)N1CCCN(c2nc3ccc(Cl)cc3s2)CC1 | – | – | – | · | –
COc1cccc(C(=O)O/N=C(\N)c2ccccn2)c1OC | 0.95µM | 0.71µM | 1.8µM | · | ?
Cc1cccc(NC(=O)c2cnn(-c3ccccc3)c2C)c1C | ? | 4µM | ? | · | 2.8µM
Cc1ccnc(NC(=O)c2ccc3c(c2)C(=O)N(CC2CCCO2)C3=O)c1 (centres undefined) | 21.3µM | – | – | – | –
COc1ccc(OC)c(NC(=O)c2ccc(NC(C)=O)cc2)c1 | – | – | – | · | –
CC[C@](N)(C(=O)O)C(C)C | · | · | · | –[9.22 µM] | ·
Cc1ccc(S(=O)(=O)N[C@H](C(=O)N2CCC(C(=O)N3CCC[C@H]3C(=O)O)CC2)C(C)C)cc1 | – | – | – | – | –
CC(NC(=O)c1noc2c1CCCCC2)c1ccccc1 (centres undefined) | – | – | – | – | –
COc1ccc(S(=O)(=O)N2CCCCC2)cc1NC(=O)c1ccc2ccccc2n1 | – | – | – | – | –
O=C(c1ccco1)N1N=C(c2ccccc2)CC1c1ccc2nccnc2c1 (centres undefined) | 17µM | – | – | · | –
Cc1ccc(-c2cc(C(=O)Nc3ccc(S(=O)(=O)Nc4ncccn4)cc3)c3ccccc3n2)cc1 | 6.7µM | – | – | – | –
CCOC(=O)c1ccc(N/C=C2/CCCC(C)C2=O)cc1 (centres undefined) | 5.36µM | 2.51µM | 4.11µM | ? | 3.16µM
COc1ccc(C(=O)Oc2ccc3c(-c4ccc(OC)cc4)cc(=O)oc3c2)cc1 | · | · | · | – | ·
Cc1cc(=O)oc2cc(OCC(=O)Nc3nccs3)ccc12 | 5.4µM | 4µM | 10µM | · | 2µM
CCc1ccc(CNC(=O)Cc2ccc(NC(=O)C3=C(C)OCCS3)cc2)cc1 | 2.39µM | – | ? | · | ?
CCNC(=O)[C@H]1O[C@@H](n2cnc3c(N)nc(NCCc4ccc(CCC(=O)O)cc4)nc32)[C@H](O)[C@H]1O | · | · | · | – | ·
CCOn1c(=O)c(-c2cc3ccccc3o2)[n+]([O-])c2ccccc21 | ? | 2.8µM | ? | 16µM | 3.5µM
O=C(NCCc1ccccc1)c1cc2ncc(Br)cn2n1 | ? | ? | 16µM | ? | –
CCOc1ccc(NS(=O)(=O)c2ccc(-c3coc(C)n3)cc2)cc1 | – | – | – | · | –
CSC(=S)N/N=C/c1ccc(N(C)C)cc1 | 2.7µM | – | ? | – | –
Clc1ccc(-c2nc3ccncc3[nH]2)cc1 | 10.7µM | ? | ? | 11.2µM | ?
CN(Cc1cccc2ccccc12)Cc1cccc2ccccc12 | · | · | · | –[9.22 µM] | ·
SMILES | FLuc counter | Rab9 prom act | ELG1 genotoxic | SMN2 splice enh | NPC1 promoter act
CN1CCSc2ccc(C(=O)Nc3cccc(F)c3)cc21 | 1.7µM | 1µM | 2.1µM | · | 1.4µM
CC(C)COc1ccc(-c2nnc(-c3ccco3)o2)cc1 | 1.1µM | 0.32µM | ? | 4µM | 0.45µM
O=C(c1cc(-c2cccc3ccccc23)nc2ccccc12)N1CCN(CCO)CC1 | · | · | – | · | ·
CC(/C=C1\SC(=S)N(NC(=O)c2ccncc2)C1=O)=C\c1ccccc1 | ? | – | – | · | –
O=C(CCCCl)NC(=S)Nc1ccc(N2CCOCC2)cc1 | – | 1.4µM | ? | · | 2.8µM
c1cc2c(cc1-c1csc(NNC3=NCCCCC3)n1)OCCO2 | 19µM | ? | – | – | –
Cc1ccnc(N2C(=O)c3ccccc3C2O)c1 (centres undefined) | 6µM | ? | 1.8µM | 11µM | 1µM
Cc1ccc(C(=O)Nc2ccsc2C(=O)O)cc1 | 2.7µM | 0.45µM | 23µM | · | 0.71µM
Cc1cc(=O)oc2cc(OCC(=O)c3ccccc3)ccc12 | – | – | – | · | –
CCNc1ccccc(C(=O)/C=C/c2ccc3c(c2)OCO3)c1=O | ? | – | – | – | –
COc1ccc(NC(=O)c2cc(-c3cc(OC)c(OC)c(OC)c3)nc3ccccc23)cc1OC | ? | – | – | · | –
Cc1ccc2nc(NC(=O)c3ccc(N4C(=O)CCC4=O)cc3)sc2c1 | ? | – | – | – | –
CCOc1ccc(-c2nnc(SCC(=O)N3CCNC3=O)o2)cc1 | 5.36µM | 2µM | ? | · | 2µM

Screening data (PubChem BioAssay)
